An excerpt weighted towards active compounds, which were near 7.1% of everything screened.
M1 ag = agonists of M1 muscarinic receptor; B-score at 10 µM; CHO-M1 cells, Fluo-4 calcium fluorescence, agonist mode; active compounds read high; AID 626; actives 3% (n = 64,000);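 active = fluorescence rise, raw or as B-score row- and column-corrected plate score, outside the 99.7% band of its plate's samples, either direction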
M1 antagonist = blocks the rat M1 muscarinic receptor response to acetylcholine. P08482. CHO-M1 cells, Fluo-4 calcium, ACh EC80 antagonist mode; active compounds read low. B-score at 10 µM. actives 3.4% (n = 64,000). AID 628;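 active = calcium fluorescence response, raw or row-and-column corrected B-score, differing from the plate sample mean either way at a set confidence level, mostly lower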
Target sequence (P08482 whole entry, looked up): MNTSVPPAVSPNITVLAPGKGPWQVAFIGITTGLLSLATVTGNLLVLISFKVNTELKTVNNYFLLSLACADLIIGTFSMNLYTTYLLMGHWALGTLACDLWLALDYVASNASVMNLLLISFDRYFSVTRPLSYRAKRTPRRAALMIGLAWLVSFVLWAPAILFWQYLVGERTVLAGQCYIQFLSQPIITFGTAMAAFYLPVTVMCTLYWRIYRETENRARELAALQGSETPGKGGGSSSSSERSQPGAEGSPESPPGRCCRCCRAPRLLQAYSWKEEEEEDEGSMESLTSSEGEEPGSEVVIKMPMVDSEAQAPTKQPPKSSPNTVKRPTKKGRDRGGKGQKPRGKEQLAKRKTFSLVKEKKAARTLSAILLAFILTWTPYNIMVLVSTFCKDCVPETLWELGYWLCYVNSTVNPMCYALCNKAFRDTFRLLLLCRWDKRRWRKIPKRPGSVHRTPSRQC
Pyk2 oligo antag = blocks oligomerization of human Pyk2 in cells; Q293 cells, Pyk2 FERM NanoBiT luminescence; active compounds read low; AID 1347419; actives 0.83% (n = 99,000); z-score (the deposit names both 25 µM and 10 µM);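 active = Z-score of -3 or lower, scaled per plate to the spread of control and sample wells; inactive = z-score above -3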;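 note: negative z-score means lost luminescence so less FERM oligomerization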
Cav3 T inh = blocks human Cav3.2 T-type calcium channel | O95180 | Cav3.2-expressing cells, Fluo-4 calcium fluorescence FDSS; active compounds read low | B-score at 10 µM | actives 4% (n = 100,000);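 active = single-dose well whose peak fluorescence ratio is a statistical outlier from its plate by either plate-standardised score or position-corrected B-score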
M1 ag confirm = confirmation of rat M1 muscarinic receptor agonists. shares compounds with M1 ag. actives 19% (n = 1,700). fluorescence change (max-min) at 10 µM. AID 1488. CHO-M1 cells, Fluo-4 calcium fluorescence, agonist mode; actives lie on both sides;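 active = fluorescence change differs from the solvent-only DMSO control mean at a set confidence level in both duplicate runs; inconclusive = differs from solvent-only control mean in just one of two runs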;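 note: an EC20 dose of acetylcholine follows compound addition during the same imaging run; raw fluorescence intensity difference in instrument units with no normalization to controls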
M4 ag counter = counter-screen for M1 agonists: activity at rat M4 receptor | fluorescence change (max-min) at 10 µM | shares compounds with M1 ag | CHO M4/Gqi5 cells, Fluo-4 calcium fluorescence, agonist mode; actives lie on both sides | actives 9% (n = 1,700);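 active = fluorescence change differing from the plate's solvent-only control wells at 99.7% confidence in both duplicates, whether higher or lower; inconclusive = differs from solvent controls in only one of two duplicates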
Starred values were filed as active, the others as inactive; ? = inconclusive; / = not tested or not shown.

SMILES	M1 ag	M1 antagonist	Pyk2 oligo antag	Cav3 T inh	others
Cn1cccc1-c1nc2ccc(NC(=O)c3cccs3)cc2[nH]1	8.5*	-0.64	-0.11	-1.6	M1 ag confirm=?;M4 ag counter=-48
CN(C)C(=O)c1cn(-c2ccccc2)nc1-c1cccs1	/	/	-0.32	0.008
COc1cccc(CNC(=O)C2=C(C)C(=O)OC23CCC(C)CC3)c1 (centres undefined)	/	/	0.33	-1
O=C(OCCNC(=O)c1ccc2ccccc2n1)c1cccnc1	3.2*	0.1	-0.07	-2.8	M1 ag confirm=?;M4 ag counter=-48
COc1ccc(C2C(C(=O)c3cccs3)=C(O)C(=O)N2c2nnc(C)s2)cc1OC (centres undefined)	68*	-1.5	-0.84	-1	M1 ag confirm=96*;M4 ag counter=42
COC(=O)c1ccccc1CON1C(=O)C(C)(C)N(OCc2ccccc2C(=O)OC)C(=O)C1(C)C	/	/	-2.1	-0.3
O=C(COC(=O)CN1C(=O)C2CC=CCC2C1=O)Nc1cc(C(F)(F)F)ccc1N1CCOCC1 (centres undefined)	3.6*	-0.59	2	0.27	M1 ag confirm=?;M4 ag counter=?
CCOC(=O)c1c[nH]c2c(Cl)c(Cl)ccc2c1=O	/	/	1.9	0.48
COc1ccc(OCC(=O)N2CCN(c3nnc(-c4ccccc4)c4ccccc34)CC2)cc1	7.3*	-7*	-1.1	-5.8*	M1 ag confirm=?;M4 ag counter=-71
Cc1cccc(N(CC(=O)NCc2ccc3c(c2)OCO3)C(=O)CCC(=O)Nc2ccccn2)c1C	1.6	0.21	-3.1*	/
Cc1ccc(C(C)C)c(OCCNc2nc3c(c(=O)n(C)c(=O)n3C)n2C)c1	0.98	-0.015	/	/
Cc1nnsc1C(=O)Nc1cc(Cl)ccc1Cl	/	/	0.17	-0.62
Cc1ccc(CNC(=O)c2cc3c(=O)n4ccccc4nc3n(CC3CCCO3)c2=N)cc1 (centres undefined)	5.2*	-0.21	-0.49	-0.86	M1 ag confirm=22;M4 ag counter=-15
CCc1nnc(SCc2cn3c(C)cc(C)nc3n2)n1N	-0.83	0.26	-1.5	0.66
O=C(COC(=O)CN1C(=O)c2ccccc2C1=O)Nc1ccc(S(=O)(=O)N2CCCC2)cc1	/	/	1.8	-1.3
CCNc1nc(NCC)n2c(SC(C(=O)Nc3cc(C)ccc3OC)c3ccccc3)nnc2n1 (centres undefined)	/	/	-2.2	/
CNC(=O)c1sc(SC)cc1-c1ccc(Cl)cc1	/	/	0.01	-0.47
CCOC(=O)c1cnc(-n2nc(C)cc2C)nc1NCCO	/	/	0.66	-0.49
O=C(Nc1cccc(C(F)(F)F)c1)c1ccc2nc(N3C(=O)CCC3=O)sc2c1	/	/	0.91	0.76
Cc1ccc(C)c2[nH]c(=O)c(CN(Cc3ccco3)C(=O)Nc3ccccc3)cc12	5.2*	-0.37	-0.51	-6*	M1 ag confirm=-13;M4 ag counter=-47
CCOC(=O)c1c(NC(=O)c2nn(CC)cc2Br)c(C#N)cn1-c1ccccc1	3.1*	-1.1	-2.3	-4	M1 ag confirm=-3;M4 ag counter=-21
CCCOc1ccc(C(=O)CCN2CCCCC2)cc1	0.26	-2.1	1	0.099
C(=N\n1cnc2ccccc21)/c1cccnc1	/	/	-0.15	/
Cc1ccccc1C(=O)N1CCN(c2ccc(NC(=O)c3ccco3)cc2Cl)CC1	2.9*	-0.18	-1.8	-0.6	M1 ag confirm=?;M4 ag counter=-94
CCN(CC)c1ccc(-c2nn3c(-c4cccnc4)nnc3s2)cc1	8.6*	-6.2*	-1.9	/	M1 ag confirm=-11;M4 ag counter=-32
SMILES	M1 ag	M1 antagonist	Pyk2 oligo antag	Cav3 T inh	others
COc1ccc([C@H]2C=C3CN(C(=O)OC(C)(C)C)S(=O)(=O)[C@H]3C[C@H]2OC(=O)c2cccs2)cc1	/	/	/	-1
COc1cc(C=NCC2OCCc3ccccc32)cc(OC)c1 (centres undefined)	/	/	0.38	/
CCC(=O)Nc1cccc(C2=NOC3(C2)C[C@H](C(N)=O)N(C(=O)CC#N)C3)c1 (some centres undefined)	/	/	/	1.2
CCOc1cccc(C2C(C(=O)c3ccc(C)o3)=C(O)C(=O)N2c2nccs2)c1 (centres undefined)	55*	0.27	0.43	-3.9	M1 ag confirm=822*;M4 ag counter=125*
O=C(Nc1ccc(S(=O)(=O)N2CCOCC2)cc1)C1COc2ccccc2O1 (centres undefined)	8.7*	-0.85	1.7	-1	M1 ag confirm=?;M4 ag counter=-66*
CCOc1ccc(NC(=O)CN2CCN(CC(=O)Nc3ccc(Cl)c(C(F)(F)F)c3)CC2)cc1	/	/	-0.53	-6.2*
c1ccc(-n2c(-c3ccncc3)nnc2-c2cccs2)cc1	9.2*	0.4	0.7	2.1	M1 ag confirm=?;M4 ag counter=?
CC(=O)c1cc2c(cc1NC(=O)Nc1cccc(Cl)c1)OCCO2	19*	0.076	-0.31	-0.69	M1 ag confirm=42;M4 ag counter=18
N#CC1=C(N)Oc2cc(O)ccc2C1c1ccncc1 (centres undefined)	0.059	0.44	-0.13	-4.6*
Cc1ccc(N2C(=O)[C@@H]3[C@H](C2=O)C2c4ccccc4C=CN2[C@@H]3C(=O)c2ccco2)cc1 (some centres undefined)	3.5	-0.57	-0.62	-0.23
Cc1ccc(S(=O)(=O)c2cc3c(=O)n4ccccc4nc3n(Cc3ccco3)c2=N)cc1	-2.4*	0.052	-1.7	/	M1 ag confirm=22;M4 ag counter=17
Cc1ccc(CN(CC(=O)N/N=C/c2ccco2)S(=O)(=O)c2ccc(C)cc2)cc1	/	/	1.6	-3.5
CCN(CC)c1nc(N)c2c(N)nc3c(c2c1C#N)CC(c1ccccc1)O3 (centres undefined)	-0.53	2.2*	-0.66	-3.4
Cc1ccccc1NC(=S)NCCC(c1ccccc1)c1ccccc1	/	/	-0.47	-4.4*
CC(=O)Nc1ccc(NC(=O)CN(C)CCC#N)cc1	/	/	-0.16	-0.48
Cn1c(=O)c(NCCO)c2c3c(cccc31)C(=O)c1ccccc1-2	388*	-13*	0.31	-9*	M1 ag confirm=3131*;M4 ag counter=2588*
C=C1c2cc(OC)ccc2NC(=O)N1CC	8.2*	0.069	0.34	-0.99	M1 ag confirm=71*;M4 ag counter=11
CSc1cccc(NS(=O)(=O)c2cccs2)c1	2.8*	0.95	0.25	-0.78	M1 ag confirm=-28*;M4 ag counter=-57
N#Cc1ccc(-n2nccc2-c2cnc3n(c2=O)CCS3)cc1	/	/	0.64	0.41
C=C(C)CSc1nnc2n(C)c(=O)c3c4c(sc3n12)CCC4	3.5*	0.0045	0.5	1.9	M1 ag confirm=-19;M4 ag counter=?
Cc1cn(-c2ccc(Br)cc2)[nH]c1=O	2.1*	0.75	0.69	0.33	M1 ag confirm=-18;M4 ag counter=?
CCOC(=O)Cc1csc(NC(=O)c2ccc3c(c2)OCO3)n1	-2.3*	-1.2	0.44	-0.63	M1 ag confirm=-21;M4 ag counter=?
O=C(CSc1nnc(Cn2nnc3ccccc32)o1)N(Cc1ccc(F)cc1)c1ccccc1	6.2*	-2.2	-1.3	-2.3	M1 ag confirm=-34*;M4 ag counter=-18
Cc1ccc(-c2noc(CN(C(=O)Cc3ccccc3)C(C)C)n2)cc1	/	/	-1	-3.4
CCN(CC)c1ccc2cc(C(=O)Nc3ccccn3)c(=O)oc2c1	353*	-4.6*	0.17	-3.4	M1 ag confirm=964*;M4 ag counter=1294*
CCN(CC)c1ccc2cc(NC(=O)CCC(=O)O)c(=O)oc2c1	289*	-1.6*	0.02	-3.1	M1 ag confirm=1953*;M4 ag counter=1754*
CC(C)CN(CC(C)C)S(=O)(=O)N1CCC(C(=O)NCc2cccs2)CC1	-0.22	0.34	0.15	-3.7*
Cc1sc2nc(SCc3nc(-c4ccccc4)no3)n(-c3ccccc3)c(=O)c2c1C	/	/	0.13	0.034
COc1cccc(-c2nn3c(-c4cccc(C)c4)nnc3s2)c1	24*	-0.15	-0.16	-1.9	M1 ag confirm=?;M4 ag counter=-33
CCS(=O)(=O)NCC(c1cccnc1)N1CCN(c2ccc(F)cc2)CC1 (centres undefined)	5.1*	-0.55	0.3	-0.18	M1 ag confirm=-11;M4 ag counter=-28

Assay outcomes: PubChem BioAssay, several laboratories
